VACV mCherry inh – vaccinia inhibition (mCherry reporter). AID 720579. 310,000 tested, 0.63% active. Potency, µM (top dose mostly 36.5 µM), without a hit: top-dose activity change, negative = inhibition, actives largely listed as inhibitors. Vaccinia virus mCherry reporter infection, fluorescence; calls by dose curve; tested in A549 cells; also: potency is read from the fitted curve at half-maximal effect; nearly all actives have a fitted effect of over 35% in size
FMDV inh – foot and mouth disease virus antiviral activity; Potency, µM (highest dose often 57.9 µM), inactives show top-dose activity change, negative = inhibition, hits mostly inhibitors; FMDV antiviral cell-based qHTS; 410,000 tested, 1.2% active; calls by dose curve; tested in HEK293T cells; also: read-out not given here; potency is read from the fitted curve at half-maximal effect; nearly all actives have a fitted effect of over 45% in size
VACV Venus inh – vaccinia inhibition (Venus reporter). Vaccinia virus Venus reporter expression, fluorescence. Potency, µM (series often up to 36.5 µM), for inactives: top-dose activity change, negative = inhibition, hits mostly inhibitors. 330,000 tested, 0.46% active. AID 720580; calls by dose curve; tested in A549 cells; also: potency is read from the fitted curve at half-maximal effect; nearly all actives have a fitted effect of over 30% in size
HCV inh – inhibitors of hepatitis C virus infection | Huh7.5.1 HCVcc-Cre infection, luciferase reporter, 44 h | Potency, µM (series often up to 41.8 µM), for the others: top-dose activity change, negative = inhibition, actives largely listed as inhibitors | 340,000 tested, 3.4% active | AID 651820; active = well fitted inhibition curve with a large enough effect; inconclusive = small, poorly fitted or top-dose-only effect, or another doubt; inactive = no such curve, though single readings can be large or run the other way; also: potency is read from the fitted curve at half-maximal effect
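HCVcc-Cre virus at an moi near 0.5 was added right after compound to cells cultured 4 h from seeding (1,000 cells/well). Luciferase activity was determined 44 h later, 15 min after substrate addition at RT.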
HCMV inh – human cytomegalovirus inhibition; HFF cells, HCMV-luciferase reporter, 72 h; active compounds read low; activity change, negative = inhibition, % at 57.5 µM; 410,000 tested, 4.5% active; in the data active = activity change below about -60%; inconclusive = no clear call, values can overlap the other calls; inactive = above about -39%
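After 16 h attachment at 37C, HFF cells received test compound and HCMV-luciferase (1 PFU/cell); reporter luminescence read 72 h later, data normalized against buffer-only and known inhibitor Salinomycin.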
Starred values were filed as active, the others as inactive; i = inactive; ? = inconclusive; . = not tested or not shown; [ ] = remark or other dose. An excerpt weighted towards active compounds, which were near 7.3% of everything screened. % is scaled to controls: 0 for no effect and ±100 for the full control effect.

SMILES	VACV mCherry inh	FMDV inh	VACV Venus inh	HCV inh	HCMV inh
CC(Sc1nc(=O)cc(N)n1CCc1ccccc1)C(=O)Nc1ccccc1C#N (stereo unspecified)	4.8%	-3.4%	4.5%	.	16.4
C/C(=N\NC(=O)CNc1cccc(C)c1)c1ccc(Br)s1	-6.4%	9.5%	-20.3%	?	-61.9*
CCCCN(C)CCCNC(=O)Cn1ncc2c3ccccc3n(Cc3cc(C)ccc3C)c2c1=O	-4.6%	-22.5%	-24.8%	.	-99.3*
COc1ccc(NC(=O)[C@@H]2CC=C[C@@H]3CCN(Cc4ccc(Cl)c(Cl)c4)C(=O)[C@@H]32)cc1	-7.0%	-17.4%	?	0.562µM*	?
COc1cccc(C2(CC(=O)N3CCN(c4nonc4C)CC3)CC(=O)N(C3CCCC3)C2=O)c1 (stereo unspecified)	-3.0%	31.7%	-15.0%	.	.
O=C1c2ccccc2NC(c2cc(Br)c3c(c2)OCO3)N1Cc1ccco1 (stereo unspecified)	-22.7%	.	-6.2%	.	.
Cc1ccc(NC(=O)CSc2nccn2C2CCCC2)cc1	-13.8%	38.5%	-12.8%	.	-33.7
COC(=O)C(Cc1c[nH]c2ccccc12)NC(=O)c1cc(-c2ccc(OC)c(OC)c2)oc1C (stereo unspecified)	-24.5%	-28.3%	-16.7%	10µM*	43.1
COc1cccc(CNc2ccc(S(N)(=O)=O)cc2)c1OCc1ccccc1F	-6.8%	?	-20.3%	?	-26.5
CN(C)CC/C=C1\c2cc(Cl)ccc2Sc2cc(F)c(F)cc21	.	?	.	11.2µM*	?
CNC(=S)SCCOc1ccccc1	-19.9%	5.6%	1.0%	12.9%	3.7
COc1ccccc1Nc1ncnc2c1c(C)c(C)n2CCCN(C)C	.	-12.7%	.	3.98µM*	119.9
COc1ccc(-c2csc3ncnc(N4CCN(c5cccc(Cl)c5)CC4)c23)cc1	-1.6%	?	-23.4%	?	.
CN(C)c1ccc(C(CNS(=O)(=O)c2ccc(Br)cc2)N2CCCC2)cc1 (stereo unspecified)	-20.6%	-14.8%	-14.2%	.	-0.6
Cc1ccc(-n2ncc3c(SCc4ccccc4)ncnc32)cc1	i	4.1%	-10.7%	37.4%	-62.9*
C=CCSc1cc(C)nc2c(-c3ccccc3)cnn12	.	64.1%	.	?	194.6
COc1ccc(-n2c(/C=C/c3cccc(C(F)(F)F)c3)nc3ccccc3c2=O)cc1Cl	-11.6%	-29.2%	-26.1%	.	24.5
COc1ccc(C(=O)NCCS(=O)(=O)NCc2ccco2)cc1	i	-9.5%	-18.3%	-13.7%	7.6
CCc1ccc(NC(=O)N2CCN(c3nnc(C)c4c(C)n(-c5ccc(Cl)cc5)nc34)CC2)cc1	?	-8.5%	?	.	-39.8
CNS(=O)(=O)c1ccc(NC(=O)Nc2cccc(F)c2)cc1	-3.4%	-1.4%	-5.6%	-0.5%	-101.5*
COCCC1CCCCN1Cc1nc(N2CCCCC2)c2cc(OC)c(OC)cc2n1 (stereo unspecified)	-14.7%	-3.3%	-1.4%	.	.
O=C(COc1ccccc1C(=O)Nc1ccccc1)Nc1ccc(-c2ccccc2)cc1	-23.9%	.	-25.3%	.	.
COc1cccc(CNC(=O)Cn2ccc3cc(S(=O)(=O)N4CCCC4)ccc32)c1	-21.5%	0.4%	-20.0%	-28.4%	10.5
N=c1c2c(n(Cc3ccc([N+](=O)[O-])cc3)c3c1CCC3)CCCC2	-0.8%	0.0%	-1.4%	-8.1%	-85.5*
COc1ccc(-c2nc(NC(=O)c3ccco3)sc2C)cc1	?	0.7%	?	.	30.7
SMILES	VACV mCherry inh	FMDV inh	VACV Venus inh	HCV inh	HCMV inh
Cc1cccc(-c2c3c(=O)n(C)c(=O)n(C)c3cn2-c2cc(N)c(Cl)cc2Cl)c1	-7.0%[7.34 µM]	-26.8%	-10.1%[7.34 µM]	.	1.5
Cc1ccc(-c2c[n+](CC(=O)Nc3ccc(C)cc3C)c3n2CCC3)cc1	i[7.34 µM]	-7.1%	-6.8%[7.34 µM]	-10.2%	-71.2*
CCN(CC)c1ncnc2c1[nH]c1ccccc12	.	?	?	11.2µM*	?
COc1cc(/C=C/c2cc(C(F)(F)F)[nH]c(=O)n2)cc(OC)c1OC	?	?	?	0.1%	-97.0*
O=C(Nc1ccccc1)c1ccc(F)c(S(=O)(=O)N2CCOCC2)c1	.	-4.5%	.	-27.2%	-13.7
Cc1ccc(C)c(C(=O)C[n+]2cccc(Br)c2)c1	-18.5%	.	-8.9%	.	.
COc1ccc(C(=O)/C=C/c2ccc(O)cc2)cc1	i	30.5%	-4.7%	-27.3%	33.3
CCc1nn(CC(=O)Nc2ccc(NC(C)=O)cc2)c(=O)c2cc3sccc3n12	?	-20.7%	?	.	-4.6
Cn1cccc1C(=O)N1CCC[C@@]2(CCN(C(c3ccccc3)c3ccccc3)C2)C1	.	-8.2%	.	.	.
O=C(NCc1cccnc1)C1CCC(c2ccc(Cl)cc2)CC1 (stereo unspecified)	?	?	-28.4%	7.94µM*	?
COCc1nc(-c2ccc(-c3ccccc3)nc2OC)no1	-19.3%	57.0%	-8.7%	14.1µM*	41.8
CC(=O)CSc1ncnc2sc3c(c12)CCC(C)C3 (stereo unspecified)	.	30.7%	.	?	11.4
Cc1cc(C)nc(S[C@@H]2C[C@@H](C(=O)N3CCCN(C)CC3)N(Cc3cc(F)ccc3F)C2)n1	-12.5%	-3.8%	-5.6%	.	.
CC(C)c1nc2sc3c(SCC(=O)NCc4ccco4)ncnc3c2c2c1CCC2	.	?	14.1µM*	?	11.7
c1cc2c3c(cccc3c1)NC1(CCC3(CC1)Nc1cccc4cccc(c14)N3)N2	?	?	10µM*	?	?
COc1cc(CNc2ccc(S(N)(=O)=O)cc2)ccc1OCc1ccccc1F	.	1.5%	.	11.2µM*	?
Cc1ccc(C)c(OCC(=O)N/N=C/c2c(C)nn(-c3ccccc3)c2Cl)c1C	i	-17.1%	-11.2%	?	-67.8*
Cc1[nH]c2ccccc2c1C(=O)CSc1nc2cc(S(=O)(=O)N3CCCCC3)ccc2o1	.	-27.0%	.	7.08µM*	-39.0
Cc1sc2nc(CN3CCOCC3)nc(NS(=O)(=O)c3cc(Cl)ccc3Cl)c2c1C	.	17.1%	.	-10.1%	-106.4*
Cc1cccc(C(=O)N2CCc3cc(CNC(=O)c4cc5ccccc5[nH]4)ccc32)c1	i	-3.1%	-11.5%	.	2.0
CCC(/C=C1\Sc2ccc(OC)cc2N1CCO)=C\c1sc2ccc(OC)cc2[n+]1CCO	48.0%	17.8µM*	23.9%	5.01µM*	-97.7*
